# Measurements published in PubChem BioAssay (NCATS).
# A number with no mark means an inactive call. Inconclusive results are not listed. A call without a number means that no potency is given here. Activity calls are given as the source filed them. Unless noted, calls come from the whole dose curve; as a rule, active = well fitted curve in the direction sought with a large enough effect; inconclusive = small, poorly fitted or top-dose-only effect, or another doubt; inactive = no such curve, though single readings can be large; an effect the other way counts as inactive or inconclusive.
# Tests used:
# [1] = target: Glutathione peroxidase 1 (Homo sapiens) (UniProt P07203); experiment: Primary qHTS Assay for Inhibitors of Recombinant Selenoprotein Glutathione Peroxidase 1 (GPX1) (AID 1845191); note: nearly all actives have a fitted effect of over 65% in size; note: potency is the fitted concentration of half-maximal effect
# Sequence of Glutathione peroxidase 1 (Homo sapiens) (P07203 whole entry, looked up): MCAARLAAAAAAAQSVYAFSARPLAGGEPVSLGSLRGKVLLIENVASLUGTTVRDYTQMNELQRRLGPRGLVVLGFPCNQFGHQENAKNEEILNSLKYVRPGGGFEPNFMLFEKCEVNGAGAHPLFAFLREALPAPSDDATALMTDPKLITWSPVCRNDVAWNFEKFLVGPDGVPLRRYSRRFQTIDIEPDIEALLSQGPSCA
# In short: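 GPX1 10 nM, GR 100 nM, GSH 1 mM, NADPH 0.5 mM, CHP 0.5 mM (final). 30-min cpd preincubation, RT. Ex340/Em450 read t=0, t=15 min.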
# [2] = target: Phospholipid hydroperoxide glutathione peroxidase GPX4 (Homo sapiens) (UniProt P36969); experiment: Primary qHTS Assay for Inhibitors of Recombinant Selenoprotein Glutathione Peroxidase 4 (GPX4) (AID 1845192); note: nearly all actives have a fitted effect of over 65% in size; for activity change, negative = inhibition: series mostly up to about 50 µM
# Sequence of Phospholipid hydroperoxide glutathione peroxidase GPX4 (Homo sapiens) (P36969 whole entry, looked up): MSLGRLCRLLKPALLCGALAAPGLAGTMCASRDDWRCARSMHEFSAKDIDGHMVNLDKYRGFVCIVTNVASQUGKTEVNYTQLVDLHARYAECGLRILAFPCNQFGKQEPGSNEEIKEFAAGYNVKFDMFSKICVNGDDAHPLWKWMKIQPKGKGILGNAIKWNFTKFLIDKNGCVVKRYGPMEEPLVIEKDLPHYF
# In short: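 qHTS, GR-coupled: GPX4 200 nM + cpd 30 min RT → GSH 1 mM, NADPH 0.5 mM, GR 100 nM → CHP 0.5 mM start; fluor 340/450 at t0 and t15 min; no-enzyme wells as control.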
# [3] = NCATS anti-infectives library activity on the primary C. elegans qHTS viability assay (AID 1745855; calls by dose curve; note: potency is the fitted concentration of half-maximal effect)
# In short: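 Titration-based screen in worms: eggs hatched overnight in M9, L1 larvae fed TOP10 capsules in S medium with compound, incubated 21 °C for 7 days; fluorescent objects gated by size and intensity at days 0, 3 and 7.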
# [4] = Viability counterscreen for agonist of constitutive androstane receptor (CAR) against the NCATS DSHEA and TCM libraries (AID 1794838); note: potency is the fitted concentration of half-maximal effect
# In short: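 Viability by CellTiter-Fluor fluorescence, 405/540 nm, after 1 h at 37C. HepG2-CYP2B6-hCAR cells were exposed 24 h to test substances in presence of 0.75 uM PK11195 (final).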
# [5] = HepG2 viability counterscreen (readout 2: ATP content) against the NCATS DSHEA and TCM libraries (AID 1794840)
# In short: (§1)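 1,000 HepG2 cells/well, 4 h attach; compounds ~24 h, 37C/5% CO2. Readout 1: GF-AFC 25 uM final, 30 min, fluorescence 380/510 nm. Readout 2: CellTiter-Glo, 30 min RT, luminescence.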
# [6] = HepG2 viability counterscreen (readout 1: protease activity) against the NCATS DSHEA and TCM libraries (AID 1794841);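 note: cells exposed to compounds for about 24 h before the protease read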
# In short: as §1
# [7] = target: Luciferin 4-monooxygenase (Photinus pyralis) (UniProt P08659); experiment: Primary firefly luciferase (FLuc) qHTS assay for identification of artifact compounds. (AID 1845220); note: nearly all actives have a fitted effect of over 60% in size
# In short: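 qHTS, 15 min compound preincubation with substrate (10 uM luciferin, 10 uM ATP) at RT, then 10 nM FLuc; 5 min; luminescence; % inhibition vs no-enzyme/DMSO controls, 4-parameter Hill fit.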
# [8] = Viability counterscreen for antagonist of constitutive androstane receptor (CAR) against the NCATS DSHEA and TCM libraries (AID 1794837);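 note: compound exposure lasted 24 h before viability reading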
# In short: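 Cell viability, CellTiter-Fluor, Ex/Em 405/540 nm, 1 h at 37C. HepG2-CYP2B6-hCAR, 2,500 cells/well; cpds + CITCO 48 uM final (antagonist mode), 24 h, 37C/5% CO2.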
# [9] = target: Nuclear receptor subfamily 1 group I member 3 (Homo sapiens) (UniProt Q14994); experiment: Primary qHTS for agonist of constitutive androstane receptor (CAR) against the NCATS DSHEA and TCM libraries (AID 1794839);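 note: HepG2 cells expressing human CAR with a CYP2B6 reporter plus PK11195 antagonist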
# Sequence of Nuclear receptor subfamily 1 group I member 3 (Homo sapiens) (Q14994 whole entry, looked up): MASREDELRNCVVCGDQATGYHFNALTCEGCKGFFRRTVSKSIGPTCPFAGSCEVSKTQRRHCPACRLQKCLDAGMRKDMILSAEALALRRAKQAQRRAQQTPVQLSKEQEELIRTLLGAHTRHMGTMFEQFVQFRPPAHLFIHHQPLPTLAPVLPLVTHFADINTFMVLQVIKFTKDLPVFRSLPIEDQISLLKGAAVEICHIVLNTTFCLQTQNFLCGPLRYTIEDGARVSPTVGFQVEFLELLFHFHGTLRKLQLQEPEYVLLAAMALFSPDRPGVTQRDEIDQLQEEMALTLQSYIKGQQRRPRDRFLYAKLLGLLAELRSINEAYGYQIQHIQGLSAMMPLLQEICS
# In short: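 Luminescence from ONE-Glo luciferase was the agonist read-out in HepG2-CYP2B6-hCAR cells exposed 24 h to test substances. Wells also held the CAR antagonist PK11195 at 0.75 µM final. Viability was by CellTiter-Fluor fluorescence.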
# [10] = target: Metallo-beta-lactamase type 2 (Klebsiella pneumoniae) (UniProt C7C422); experiment: qHTS to identify inhibitors of the New Delhi Metallo-beta-lactamase (NDM): assay validation screen against the NCATS LOPAC Collection (AID 1794843);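 note: nitrocefin turnover by NDM-1 measured as 485 nm absorbance at plateau; series mostly up to about 38 µM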
# Sequence of Metallo-beta-lactamase type 2 (Klebsiella pneumoniae) (C7C422 whole entry, looked up): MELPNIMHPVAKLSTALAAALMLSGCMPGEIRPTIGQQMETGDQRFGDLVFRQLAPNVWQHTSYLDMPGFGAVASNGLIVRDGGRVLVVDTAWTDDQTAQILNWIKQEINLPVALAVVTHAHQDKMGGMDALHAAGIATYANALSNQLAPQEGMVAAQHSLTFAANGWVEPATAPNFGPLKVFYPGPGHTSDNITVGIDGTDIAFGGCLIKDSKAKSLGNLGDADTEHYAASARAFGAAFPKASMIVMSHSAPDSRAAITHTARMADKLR
# Text: Assay Submitter (PI): James Inglese Ph.D., Patricia Dranchak Ph.D., Mahesh Aitha Ph.D.
# Assay Development and Screening Technology Laboratory (ADST)
# National Center for Advancing Translational Sciences (NCATS), Rockville, MD
# National Institute of Health (NIH), Bethesda, Maryland
# The metallo-beta-lactamases (MBL) are a main antibiotic resistance mechanism evolved by bacteria. There is an urgent clinical need for MBL inhibitors to mitigate this growing threat. To support a machine-based learning study, qHTS has been used to experimentally test inhibitors identified by prediction tools.
# PROTOCOL TABLE (as described by Inglese et al., 2007)
# SEQUENCE No. (e.g., 1, 2, 3, etc.); […] (e.g., enzyme, Incubation, Reagent, etc.); VALUE; DESCRIPTION
# 1; NDM-1; 4 uL of 3 nM enzyme in 50 mM HEPES (pH 7.0), 1 uM Zn2SO4, 0.01% Tween20; Use BioRaptr to dispense into Aurora black, clear bottom low base 1536-well plates
# 2; Compounds; 23 nL; Use Pin Tool (Wako) to transfer DMSO control and library compounds in DMSO
# 4; Reagent; 2 uL of 50 uM nitrocefin
# 6; Detector; Absorbance at 485 nm (bandwidth = 5 nm, 25 flashes/well) on Tecan Infinity […]
# 6; Default reader settings were applied for absorbance read at 485 nm, bandwidth = 5 nm, 25 flashes/well. […]
# Yasgar A, Shinn P, Jadhav A, Auld D, Michael S, Zheng W, Austin CP, Inglese J, Simeonov A. 2008. Compound Management for Quantitative High-Throughput Screening. […]
smiles,measurement,setting,value
CCOC(=O)c1c(CSc2ccccc2)n(C)c2cc(Br)c(O)c(CN(C)C)c12,Potency,[1],inactive
CCCCCCCCCCCCCCCC(=O)O[C@H]1[C@@H](O)[C@@H](O)[C@@H]([C@H](NC(=O)[C@@H]2C[C@@H](CCC)CN2C)[C@H](C)Cl)O[C@@H]1SC,Potency,[1],inactive
same,Potency,[2],inactive
O=C(O)Cc1cccc(OCCCN(Cc2cccc(C(F)(F)F)c2Cl)CC(c2ccccc2)c2ccccc2)c1,Potency,[1],inactive
COc1ccc2nc3cc(Cl)ccc3c(Nc3cc(CN4CCCC4)c(O)c(CN4CCCC4)c3)c2n1,Potency,[1],inactive
NCc1c[nH]c(=S)n1[C@H]1CCc2c(F)cc(F)cc2C1,Potency,[1],inactive
O=C(O)c1nc(=O)[nH]c(=O)[nH]1,Potency,[1],inactive
same,"activity change, negative = inhibition",[2],4.26% [at 0.409 µM]
CN(C)N=Nc1nc[nH]c1C(N)=O,Potency,[1],inactive
same,Potency,[2],inactive
Cc1ccc(S(=O)(=O)OCC(=O)Nc2ccc(C(=O)O)c(O)c2)cc1,Potency,[3],12.9 µM (active)
same,Potency,[1],inactive
O=c1cc(-c2ccc(O)c(O)c2)oc2cc(O)cc(O)c12,Potency,[4],inactive
same,outcome,[5],inactive
same,outcome,[6],inactive
same,Potency,[1],inactive
CCN1C[C@H](C)n2c(c(O)c3c(=O)n(Cc4ccc(F)c(Cl)c4)nc(C(=O)NC)c32)C1=O,Potency,[3],inactive
same,Potency,[1],inactive
same,Potency,[2],inactive
same,Potency,[7],inactive
O=C(O)CCC=CCC[C@@H]1[C@H](N2CCCCC2)[C@@H](O)C[C@@H]1OCc1ccc(-c2ccccc2)cc1,Potency,[1],inactive
CN1N=C(N)c2cn([C@@H]3O[C@H](COP(=O)(O)O)[C@@H](O)[C@@H]3O)c3ncnc1c23,Potency,[1],inactive
CCC[C@H](Nc1nc(-c2ccc(NC(=O)NCC)c(OC)c2)ncc1C)c1cccnc1,Potency,[1],inactive
Nc1ncnc2c1ncn2[C@@H]1O[C@H](CO)[C@@H](O)[C@@H]1O,Potency,[1],inactive
same,Potency,[2],inactive
Cc1cc(NC(=O)Nc2ccc(N(C)C)cc2)c2cc(F)cc(F)c2n1,Potency,[1],inactive
CC(C)CN(C[C@@H](O)[C@H](Cc1ccccc1)NC(=O)O[C@H]1CO[C@H]2OCC[C@H]21)S(=O)(=O)c1ccc(N)cc1,Potency,[1],inactive
OC[C@H]1O[C@@H](OCCc2ccc(O)cc2)[C@H](O)[C@@H](O)[C@H]1O,outcome,[8],inactive
same,Potency,[4],inactive
same,outcome,[9],inactive
C=CCc1cccc(C=NNC(=O)CN2CCN(Cc3ccccc3)CC2)c1O,outcome,[10],inactive
same,Potency,[1],inactive
same,Potency,[2],inactive
CN(C)CCCNC(=O)c1ccc(-c2cc(O)c3ncccc3c2)cc1,Potency,[3],inactive
same,Potency,[1],inactive
same,Potency,[2],inactive
same,Potency,[7],inactive
Cc1cc2nc3c(=O)[nH]c(=O)nc-3n(CC(O)C(O)C(O)CO)c2cc1C (stereo unspecified),Potency,[4],25.1 µM (active)
same,outcome,[5],inactive
same,outcome,[6],inactive
same,Potency,[1],inactive
same,Potency,[2],inactive
Cc1cc(OCCCS(C)(=O)=O)cc(C)c1-c1cccc(COc2ccc3c(c2)OC[C@H]3CC(=O)O)c1,Potency,[1],inactive
Cn1c(=O)c(Oc2ccc(F)cc2F)cc2cnc(NC3CCOCC3)nc21,Potency,[1],16.3 µM (active)
CNC(=O)[C@H](Cc1ccccc1)NC(=O)[C@H](CC(C)C)[C@H](CSc1cccs1)C(=O)NO,Potency,[1],inactive
same,Potency,[2],inactive
N#Cc1c(N(CC(=O)O)CC(=O)O)sc(C(=O)O)c1CC(=O)O,Potency,[1],inactive
same,"activity change, negative = inhibition",[2],4.92% [at 0.409 µM]
CCc1cc(-c2n[nH]c(C)c2-c2ccc3c(c2)OCCO3)c(O)cc1O,Potency,[1],inactive
same,Potency,[2],inactive
N#CC(c1ccc(Cl)cc1)c1c(Cl)cc(-n2ncc(=O)[nH]c2=O)cc1Cl (stereo unspecified),Potency,[1],inactive
CC(C)(CO)[C@@H](O)C(=O)NCCC(=O)O,outcome,[5],inactive
same,outcome,[6],inactive
same,Potency,[1],inactive
same,Potency,[2],inactive
C[C@H](CCC(=O)O)[C@H]1CC[C@H]2[C@H]3[C@@H](CC[C@]12C)[C@@]1(C)CC[C@@H](O)C[C@H]1C[C@@H]3O,Potency,[1],inactive
Cc1ccc(NC(=O)c2cccc(N(C)C)c2)cc1NC(=O)c1ccc(O)cc1,Potency,[1],inactive
CC(=O)Nc1cccc(-n2c(=O)n(C3CC3)c(=O)c3c(Nc4ccc(I)cc4F)n(C)c(=O)c(C)c32)c1,Potency,[3],2.3 µM (active)
same,Potency,[1],inactive
same,Potency,[2],inactive
same,Potency,[7],inactive
CCC(=O)NCC[C@@H]1CCc2ccc3c(c21)CCO3,Potency,[1],inactive
same,Potency,[2],inactive
COc1ccc(-c2oc3c(CC=C(C)C)c(O)cc(O)c3c(=O)c2O)cc1,Potency,[1],inactive
C[C@H]1COC2=C1C(=O)C(=O)c1c2ccc2c1CCCC2(C)C,Potency,[1],inactive
CN1C(=O)C[C@H](C(=O)N[C@@H](Cc2cnc[nH]2)C(=O)N2CCC[C@@H]2C(N)=O)NC1=O,Potency,[1],inactive
same,Potency,[2],inactive
C[C@@H](O)[C@H]1C(=O)N2C(C(=O)OCOC(=O)C(C)(C)C)=C(SC3CN(C4=NCCS4)C3)[C@H](C)[C@H]12,Potency,[1],inactive
same,Potency,[2],inactive
CCCCc1ccc(NS(=O)(=O)c2ccc(C)c(C(=O)N3CCN(c4cccc(C)c4C)CC3)c2)cc1,Potency,[1],inactive
same,Potency,[2],inactive
